Shown are actives, neighbours in structure and some others; about 14% of the full set was active somewhere.
Sm TGR inh: blocks Schistosoma mansoni thioredoxin glutathione reductase; Q962Y6; purified TGR, DTNB reduction, TNB absorbance 405 nm; Potency, µM (top dose mostly 114 µM), for the others: at the top dose activity change, negative = inhibition, usual class: inhibitors; 3% of 360,000 active; AID 485364; further: potency means the concentration at half of the fitted maximal effect; nearly all actives have a fitted effect of over 60% in size
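Kinetic colorimetric format: TGR-catalysed, NADPH-driven DTNB reduction monitored via TNB absorbance. Enzyme dispensed at 20 nM; compound exposure 15 min at room temperature before reaction start.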
FBPA Giardia inh: Giardia lamblia aldolase inhibition | A8B2U2 | purified Giardia FBPA | Potency, µM (highest dose often 59.6 µM), for the others: top-dose activity, negative = inhibition, hits mostly inhibitors | 0.71% of 290,000 active; further: potency means the concentration at half of the fitted maximal effect; nearly all actives have a fitted effect of over 55% in size
Target sequence (A8B2U2 whole entry, looked up): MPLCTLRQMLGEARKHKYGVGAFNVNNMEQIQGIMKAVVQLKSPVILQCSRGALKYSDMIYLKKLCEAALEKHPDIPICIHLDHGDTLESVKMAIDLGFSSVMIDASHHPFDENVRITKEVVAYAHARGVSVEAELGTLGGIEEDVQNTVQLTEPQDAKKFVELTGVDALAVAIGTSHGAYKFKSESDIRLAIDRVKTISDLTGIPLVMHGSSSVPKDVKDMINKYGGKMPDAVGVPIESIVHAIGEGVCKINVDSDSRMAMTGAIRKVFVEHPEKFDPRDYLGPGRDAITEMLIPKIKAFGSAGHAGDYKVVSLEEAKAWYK
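Giardia FBPA (40 nM reagent) was preincubated 10 min at RT with compound (up to 57.5 uM final), then substrate plus GAPDH/TPI/NAD/arsenate coupling system with diaphorase/resazurin was added; resorufin fluorescence (525/598 nm) was read after 20 min.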
Pf growth 48h: inhibits P. falciparum growth in the first generation, 48 h; Potency, µM (doses to about 28.7 µM), inactives show top-dose activity change, negative = inhibition, hits mostly inhibitors; AID 504832; 5.9% of 310,000 active; P. falciparum luciferase growth in erythrocytes, 48 h; further: potency means the concentration at half of the fitted maximal effect
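Cell-based growth assay: transgenic P. falciparum expressing firefly luciferase, cultured in red cells within RPMI 1640 containing 0.5% w/v Albumax, 24 mM bicarbonate and gentamycin. A drop in luciferase activity indicates inhibition.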
Pf growth 96h: P. falciparum growth inhibition at 96 hours | P. falciparum luciferase reporter growth, 96 h | 6.9% of 320,000 active | Potency, µM (series often up to 28.7 µM), without a hit: top-dose activity change, negative = inhibition, hits mostly inhibitors; further: potency means the concentration at half of the fitted maximal effect
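Plates of compound plus infected erythrocytes (2% hematocrit, 0.05% parasitemia final) incubate 96 hours, 37 C, 5% CO2. Detection reagent added; reduced luminescence from the parasites' luciferase reporter flags inhibition.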
HCMV inh: inhibitors of human cytomegalovirus; HFF cells, HCMV-luciferase reporter, 72 h; active compounds read low; activity change, negative = inhibition, % at 57.5 µM; 4.5% of 410,000 active; AID 1259415; in the data active means activity change below about -60%; inconclusive means no clear call, values can overlap the other calls; inactive means above about -39%
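Screen run at 2 compound doses on HFFs infected with reporter HCMV, MOI 1 PFU/cell. Luciferase activity from cell lysates at 72 h post infection gave inhibition relative to buffer-only and Salinomycin wells.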
* = called active by the depositor; u = inconclusive; x = no result shown; ! = a repeat was not active; [ ] = remark or other dose. Unless noted, the call rests on the fitted dose curve; in most records, active means well fitted curve in the direction sought with a large enough effect; inconclusive means small, poorly fitted or top-dose-only effect, or another doubt; inactive means no such curve, though single readings can be large; an effect the other way counts as inactive or inconclusive. On the % scale 0 is the no-effect control and ±100 the full control effect.

SMILES	Sm TGR inh	FBPA Giardia inh	Pf growth 48h	Pf growth 96h	HCMV inh
Cc1ccc(NC(=O)c2ccc(S(=O)(=O)N(C)c3ccccc3)cc2)cc1S(=O)(=O)N1CCOCC1	x	x	x	x	0.0
COc1cc([N+](=O)[O-])ccc1NC(=O)C1C2C=CC(C2)C1C(=O)O (stereo not given)	-1.7%	-2.9%	u	11.7µM*	53.2
O=C(NCCOc1ccccc1)c1cc(C(=O)NCCOc2ccccc2)cc([N+](=O)[O-])c1	10.6%	1.4%	11.7µM*	u	-8.1
CCn1c(Cc2c(C)[nH]c3ccccc23)nnc1SCC(=O)NCc1ccccc1	u	3.3%	u	u	16.4
O=C(Nc1ccccc1Cl)Nc1ccccc1Cl	-5.3%	0.1%	22.4%	68.4%	-35.3
COC(=O)C(C)CCCC(C)CCCC(C)CCCC(C)C (stereo not given)	x	-2.6%	x	x	x
CCOCCCn1c(SCC(=O)Nc2cccc(S(=O)(=O)NC3=NCCCCC3)c2)nc2ccccc2c1=O	6.9%	3.7%	6.57µM*	-9.6%	-8.6
COc1ccc(-c2csc(NC(=O)CS(=O)(=O)c3ccccc3)n2)cc1	5.7%	x	u	u	11.8
O=c1cc(CSc2nnnn2-c2ccccc2)nc2scc(-c3ccccc3)n12	-15.1%	-0.5%	u	8.28µM*	18.5
Cc1nc2ccccc2n1CCc1nc2c3ccccc3nc(SCC(=O)Nc3ccc(C(C)C)cc3)n2n1	-7.8%	x	x	x	3.9
CC1Cc2ccccc2N1C(=O)COC(=O)c1c2c(nc3ccccc13)CCCCC2 (stereo not given)	-6.2%	-1.6%	u	13.1µM*	-25.5
C=CCN1C(=O)S/C(=C/c2ccc(Sc3nc4ccccc4[nH]3)o2)C1=O	-1.0%	-15.4%	43.1%	19.0%	-92.3*
CCOC(=O)C1=C(c2ccccc2)N=c2s/c(=C\c3cc(OC)c(OC)c(OC)c3)c(=O)n2C1c1cccs1 (stereo not given)	12.1%	-7.5%	0.657µM*	u	-4.4
Cc1sc(NC(=O)c2ccco2)c(C(Nc2ccccn2)c2ccccc2)c1C (stereo not given)	-9.9%	-0.9%	u	u	-24.3
CO[C@@H]1CN(C)C(=O)c2ccc(NS(=O)(=O)c3c(C)noc3C)cc2OC[C@@H](C)NC[C@@H]1C	x	x	x	x	-14.8
COc1cc(NC(=O)Cc2nn(C)c(=O)c3ccccc23)cc(OC)c1OC	5.6%	-3.8%	13.1µM*	10.4µM*	13.6
CCCCn1nnc(NC(=O)c2ccc(-c3cccc(Cl)c3)o2)n1	25.1µM*	0.4%	-10.0%	60.2%	x
O=C(CCC(=O)Nc1ccc(Br)cc1)N/N=C/c1ccc(F)cc1	8.4%	1.7%	4.6%	6.6%	0.8
COC(=O)C1=C(C)N(Cc2ccccc2)C2=C3C(=O)CCCC3[C@@](O)(C(=O)OC)C(=O)N2C1c1ccccc1 (stereo not given in full)	x	5.2%[12.9 µM]	x	x	x
CCOCCCNC(=S)N1CCN(c2nc(-c3ccccc3)cs2)CC1	3.2%	7.8%	-25.3%	-23.6%	-86.1*
Cc1ccc(N2CCN(C(=O)c3cccs3)CC2)cc1C	35.5µM*	14.1%	33.1%	-18.2%	-8.2
COc1ccc(C(=O)C2CCCN(C(=O)c3cc(C)nc(C)n3)C2)cc1OC (stereo not given)	-28.5%	0.4%	5.5%	-0.2%	70.1
CC1CC(C)(C)CC2(C1)NC(=O)N(CC(=O)N1CCN(Cc3ccc(C#N)cc3)CC1)C2=O (stereo not given)	-2.9%	x	-28.1%	2.1%	-84.2*
CC(=O)Nc1ccc(CNc2nc3cc(-c4ccsc4)sc3c(=O)n2C)cc1	x	x	x	x	-65.7*
N=c1c2c(-c3ccccc3)c(-c3ccccc3)n(Cc3ccco3)c2ncn1CCCO	28.2µM*	12.5%	u	13.1µM*	-32.2
SMILES	Sm TGR inh	FBPA Giardia inh	Pf growth 48h	Pf growth 96h	HCMV inh
CN(C)c1ccc2nc3ccc(=[N+](C)C)cc-3sc2c1	u	u	0.0067µM*	0.0067µM*!	-103.7*
CCCC(NC(=S)NCC1CCCO1)C12CC3CC(CC(C3)C1)C2 (stereo not given)	-11.3%	-1.6%	2.62µM*	-1.2%	-92.5*
O=C1CC(N2CCN(Cc3ccc4c(c3)OCO4)CC2)C(=O)N1c1cccc2ccccc12 (stereo not given)	-20.2%[57.1 µM]	2.0%	17.3%	u	-13.3
COc1ccccc1C1C(C(=O)NCc2ccccc2)=C(C)Nc2ncnn21 (stereo not given)	-11.6%	-3.8%	-0.1%	6.8%	-6.3
Cc1ccc2c(c1)N(CC(=O)NC(C)CCc1ccccc1)C(=O)c1cccnc1O2 (stereo not given)	-19.4%	12.4%	u	33.7%	4.4
Cc1ccc(C(=O)N2CCC(c3c[nH]c4ccccc34)(c3c[nH]c4ccccc34)CC2)cc1	10.4%	x	x	x	-18.4
CC(C)Oc1ccc(C(=O)Nc2ccc3oc(-c4ccncc4)nc3c2)cc1	-12.1%	x	x	x	-20.2
CCN(CC)CCNC(=O)COc1ccc(Cl)cc1	x	x	-4.9%	-6.7%	x
Cc1ccc(C2Nc3ccccc3-c3nc4ccccc4n32)o1 (stereo not given)	0.0%	-1.5%	216.3%	290.2%	41.8
C=CC[C@@H](CC(=O)OC(C)(C)C)C(=O)OC[C@@H]1CCCN1C(=O)[C@@H](CC=C)CC(=O)N(CCO)Cc1ccccc1	x	x	x	x	50.3
O=C(O)c1ccccc1-c1ccccc1C(=O)NCc1ccco1	50.1µM*	15.0%	9.8%	10.6%	-7.8
CCOC(=O)Nc1c2ccccc2nc2ccccc12	8.5%	-1.1%	14.7µM*	10.4µM*	-12.4
CCOC(=O)C(NCc1ccc2c(c1)OCO2)(NC(=O)c1ccccc1)C(F)(F)F (stereo not given)	0.2%	-0.6%	14.8%	37.0%	-61.2*
COC(=O)C1=C(c2ccc(-c3ccccc3)c(F)c2)C[C@@H]2CC[C@H]1N2C(=O)N1CCCCC1	0.4%	x	10.4µM*	u	-75.1*
CCOc1ccc(-n2c(CCC(=O)O)ccc2-c2ccc(Br)cc2)cc1	u	x	x	x	0.7
COc1cccc(-c2cn(-c3cccc(C(F)(F)F)c3)c(=S)[nH]2)c1	0.3%	14.0%	10.4µM*	u	u
Cc1cn([C@H]2C[C@H](O)[C@@H](CNC(=O)[C@H](N)Cc3cn(COCc4ccccc4)cn3)O2)c(=O)[nH]c1=O	x	x	x	x	8.4
O=C(NCc1ccc(F)cc1)C1CCN(S(=O)(=O)c2ccc3c(c2)CCCN3C(=O)C2CCC2)CC1	4.1%	x	x	x	-20.9
CCCc1nnc(NC(=S)Nc2ccccc2)s1	-2.2%	-13.4%	62.3%	27.1%	3.2
Cc1oc2ncn(CC(C)C)c(=O)c2c1C(=O)NCc1cccc(Cl)c1	-0.3%	x	x	x	-0.2
Oc1ccc(Br)cc1-c1cc(-c2ccco2)[nH]n1	-27.3%	-2.1%	11.7µM*	x	-2.2
COc1cccc(CNC(=O)CCC2CCCN(c3cc(C)nc(N4CCCC4)n3)C2)c1 (stereo not given)	10.5%	1.6%	u	11.7µM*	-17.3
Cn1nnc(NC(=S)NC(=O)c2cccc3c(Br)cccc23)n1	-20.8%	u	-3.5%	4.3%	0.0
COc1cc([N+](=O)[O-])ccc1NC(=O)Nc1cccnc1	-7.0%	14.7%	u	76.3%	-6.5
COc1ccc2c3c([nH]c2c1)[C@H](CO)N(C(=O)C1CCC1)CC31CCN(C(=O)c2ccncc2)CC1	x	x	x	x	10.7
CCCc1cc(=O)[nH]c(SCC(=O)N2N=C(c3ccc(Cl)cc3)CC2c2ccco2)n1 (stereo not given)	1.5%	-9.7%	41.7%	36.0%	-6.8

Bioassay records deposited in PubChem by National Center for Advancing Translational Sciences (NCATS).
